# Data as given in PubChem BioAssay (NCATS).
# Results filed as inconclusive are left out. A call without a number means that no potency is given here. The source made the active and inactive calls. Calls come from the whole dose curve; as a rule, active = well fitted curve in the direction sought with a large enough effect; inconclusive = small, poorly fitted or top-dose-only effect, or another doubt; inactive = no such curve, though single readings can be large; an effect the other way counts as inactive or inconclusive.
# How the values were obtained:
# [1] = qHTS of pediatric cancer cell lines to identify multiple opportunities for drug repurposing: Primary screen for NB-EBc1 cells (AID 1347095)
# Method in brief: (§1)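 Phenotypic viability qHTS, 48 h compound exposure, CellTiter-Glo luminescence read-out; multi-concentration dosing so that potency and efficacy derive directly from the primary screen's curves.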
# [2] = qHTS of pediatric cancer cell lines to identify multiple opportunities for drug repurposing: Primary screen for U-2 OS cells (AID 1347096); note: nearly all actives have a fitted effect of over 50% in size
# Method in brief: (§2)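 Cells (500-1,000/well) rested 5 h, then received compounds for 48 h; metabolically active cells were measured by CellTiter-Glo luminescence. Final concentrations spanned up to 46 µM (MIPE, 11-point) or 0.59 nM-46 µM (NPC, 8-point) in primary screens, 11-point in follow-ups.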
# [3] = qHTS of pediatric cancer cell lines to identify multiple opportunities for drug repurposing: Primary screen for Saos-2 cells (AID 1347097); note: nearly all actives have a fitted effect of over 40% in size
# Method in brief: as §1
# [4] = qHTS of pediatric cancer cell lines to identify multiple opportunities for drug repurposing: Primary screen for SK-N-SH cells (AID 1347098); note: nearly all actives have a fitted effect of over 65% in size
# Method in brief: as §2
# [5] = qHTS of pediatric cancer cell lines to identify multiple opportunities for drug repurposing: Primary screen for NB1643 cells (AID 1347099); note: nearly all actives have a fitted effect of over 50% in size
# Method in brief: as §1
# [6] = qHTS of pediatric cancer cell lines to identify multiple opportunities for drug repurposing: Primary screen for LAN-5 cells (AID 1347100)
# Method in brief: as §2
# [7] = qHTS of pediatric cancer cell lines to identify multiple opportunities for drug repurposing: Primary screen for BT-12 cells (AID 1347101); note: nearly all actives have a fitted effect of over 25% in size
# Method in brief: as §2
# [8] = qHTS of pediatric cancer cell lines to identify multiple opportunities for drug repurposing: Primary screen for Rh18 cells (AID 1347102); note: nearly all actives have a fitted effect of over 65% in size
# Method in brief: as §2
# [9] = qHTS of pediatric cancer cell lines to identify multiple opportunities for drug repurposing: Primary screen for RD cells (AID 1347104); note: nearly all actives have a fitted effect of over 55% in size
# Method in brief: as §1
# [10] = qHTS of pediatric cancer cell lines to identify multiple opportunities for drug repurposing: Primary screen for OHS-50 cells (AID 1347103); note: nearly all actives have a fitted effect of over 40% in size
# Method in brief: as §2
# Potency is the fitted concentration of half-maximal effect.
Structure (SMILES),Potency [1],Potency [2],Potency [3],Potency [4],Potency [5],Potency [6],Potency [7],Potency [8],Potency [9],Potency [10]
COc1ccc2cc([S+]([O-])Cc3ncc(C)c(OC)c3C)nc2c1,inactive,inactive,inactive,inactive,inactive,inactive,inactive,inactive,inactive,
O=C(C=CC=Cc1ccc2c(c1)OCO2)N1CCCCC1,inactive,inactive,inactive,inactive,inactive,inactive,inactive,inactive,inactive,inactive
Nc1ccn(C2CO[C@H](CO)O2)c(=O)n1 (some centres undefined),inactive,inactive,inactive,inactive,inactive,inactive,inactive,inactive,inactive,inactive
CCCCCCCCCCCCCCCC(=O)OC[C@@H](NC(=O)C(Cl)Cl)[C@H](O)c1ccc([N+](=O)[O-])cc1,inactive,inactive,inactive,inactive,inactive,inactive,inactive,inactive,inactive,inactive
O=C(C[C@@H]1CC=CCCC(=O)O[C@H](c2ccccc2)CNC1=O)NCc1ccc(Cl)cc1,inactive,inactive,inactive,inactive,,inactive,inactive,inactive,,inactive
C[C@H](NCc1ccc(OCc2cccc(F)c2)cc1)C(N)=O,10.5 µM (active),18.7 µM (active),16.6 µM (active),30.4 µM (active),14.8 µM (active),7.43 µM (active),,20.9 µM (active),16.6 µM (active),4.85 µM (active)
CCc1ccc(C(=O)Nc2cc(CN3CCN(C)CC3)cc(C(F)(F)F)c2)cc1C#Cc1cnc2ccnn2c1,11.8 µM (active),23.5 µM (active),14.8 µM (active),24.1 µM (active),1.18 µM (active),7.43 µM (active),27.3 µM (active),14.8 µM (active),18.7 µM (active),12.2 µM (active)
CN[C@@H]1C[C@H]2O[C@@](C)([C@H]1OC)n1c3ccccc3c3c4c(c5c6ccccc6n2c5c31)C(=O)N[C@H]4O,0.166 µM (active),2.96 µM (active),0.235 µM (active),0.607 µM (active),0.526 µM (active),1.32 µM (active),27.3 µM (active),0.59 µM (active),1.05 µM (active),0.217 µM (active)
C[N+]1(C)[C@@H]2C[C@@H](OC(=O)C(O)(c3cccs3)c3cccs3)C[C@H]1[C@@H]1O[C@@H]12,inactive,inactive,inactive,inactive,,inactive,inactive,inactive,inactive,inactive
Oc1ccc([C@@H]2Oc3ccc(O)cc3[C@@H]3CCC[C@@H]32)cc1,7.43 µM (active),inactive,6.62 µM (active),24.1 µM (active),16.6 µM (active),10.5 µM (active),24.3 µM (active),,16.6 µM (active),24.3 µM (active)
O=C1NC(O)CCN1[C@@H]1O[C@H](CO)[C@H](O)[C@H]1O (some centres undefined),inactive,inactive,inactive,inactive,inactive,inactive,inactive,inactive,inactive,inactive
Cc1cc(Nc2ncc3c(n2)N(C)C(=O)N(c2cc(NC(=O)c4cccc(C(F)(F)F)c4)ccc2C)C3)n(C)n1,0.743 µM (active),0.935 µM (active),0.372 µM (active),0.607 µM (active),0.209 µM (active),0.935 µM (active),,0.59 µM (active),0.418 µM (active),0.217 µM (active)
CCS(=O)(=O)Nc1ccc2[nH]c(O)c(C(=Nc3ccc(CN4CCCCC4)cc3)c3ccccc3)c2c1,0.187 µM (active),5.9 µM (active),0.662 µM (active),1.21 µM (active),0.118 µM (active),0.0372 µM (active),21.7 µM (active),4.18 µM (active),0.469 µM (active),1.53 µM (active)
CS[C@H]1SC[C@@H]2C(=O)N(C)[C@H](C(C)C)C(=O)OC[C@H](NC(=O)c3cnc4ccccc4n3)C(=O)N[C@H](C)C(=O)N(C)[C@@H]1C(=O)N(C)[C@H](C(C)C)C(=O)OC[C@H](NC(=O)c1cnc3ccccc3n1)C(=O)N[C@H](C)C(=O)N2C,inactive,0.0093 µM (active),0.0418 µM (active),0.0048 µM (active),inactive,inactive,0.0054 µM (active),,0.003 µM (active),0.0122 µM (active)
CCOC(=O)[C@H](CCc1ccccc1)N[C@@H](C)C(=O)N1[C@@H](C(=O)O)C[C@H]2CCC[C@@H]21,18.7 µM (active),18.7 µM (active),14.8 µM (active),,3.32 µM (active),13.2 µM (active),24.3 µM (active),16.6 µM (active),18.7 µM (active),19.3 µM (active)
O=c1c(O)c(-c2ccc(O)c(O)c2)oc2cc(O)ccc12,23.5 µM (active),inactive,16.6 µM (active),27.1 µM (active),,16.6 µM (active),27.3 µM (active),,,21.7 µM (active)
O=C(CN1C(=O)C2(CCCC2)NC[C@H]1c1cc(F)cc(F)c1)Nc1ccc2c(c1)C[C@@]1(C2)C(=O)Nc2ncccc21,inactive,inactive,inactive,inactive,,inactive,inactive,inactive,inactive,inactive
COc1ccc(S(=O)(=O)Nc2cc(-c3c(O)ccc4ccccc34)c(O)c3ccccc23)cc1,8.33 µM (active),inactive,4.69 µM (active),,18.7 µM (active),7.43 µM (active),30.6 µM (active),,29.6 µM (active),10.9 µM (active)
O=C(O)[C@H](CC(=O)N1C[C@@H]2CCCC[C@H]2C1)Cc1ccccc1,inactive,inactive,inactive,,inactive,inactive,inactive,inactive,inactive,inactive
C#C[C@]1(O)CC[C@@H]2[C@@H]3CCC4=CC(=O)CC[C@@H]4[C@H]3CC[C@@]21CC,inactive,inactive,inactive,,inactive,inactive,inactive,inactive,inactive,
COc1cc(OC)c(NC(=O)Nc2cc(C)on2)cc1Cl,inactive,inactive,inactive,inactive,,inactive,inactive,inactive,inactive,
COc1cccc2c1C(=O)c1c(O)c3c(c(O)c1C2=O)C[C@@](O)(C(=O)CO)C[C@@H]3O[C@H]1C[C@H](N)[C@H](OC2CCCCO2)[C@H](C)O1 (some centres undefined),0.296 µM (active),inactive,inactive,inactive,,0.469 µM (active),2.43 µM (active),inactive,13.2 µM (active),
O=c1ccn([C@@H]2O[C@H](CO)[C@H](O)[C@@H]2F)c(=O)[nH]1,inactive,inactive,inactive,,inactive,inactive,inactive,inactive,,
O=c1[nH]c(=O)n([C@H]2C[C@@H](O)[C@@H](CO)O2)cc1C=CBr,inactive,inactive,inactive,,inactive,inactive,inactive,inactive,inactive,inactive
CC[C@H]1OC(=O)[C@H](C)[C@@H](O[C@H]2C[C@@](C)(OC)[C@@H](O)[C@H](C)O2)[C@H](C)[C@@H](O[C@@H]2O[C@@H](C)C[C@H](N(C)C)[C@@H]2O)[C@](C)(O)C[C@@H](C)C(=O)[C@H](C)[C@@H](O)[C@]1(C)O,inactive,inactive,inactive,inactive,,inactive,inactive,inactive,inactive,
CC(=O)NCC(=O)N1[C@H]2CC[C@H]1c1cc(Nc3ncc(C(F)(F)F)c(NC4CCC4)n3)ccc12,0.0662 µM (active),inactive,0.743 µM (active),,1.18 µM (active),0.0332 µM (active),24.3 µM (active),,2.35 µM (active),0.344 µM (active)
C[C@H](CCC(=O)O)[C@H]1CC[C@H]2[C@@H]3[C@H](O)C[C@@H]4C[C@H](O)CC[C@]4(C)[C@@H]3CC[C@]12C,inactive,inactive,inactive,inactive,,inactive,inactive,inactive,inactive,inactive
